Experiment [1] concerns Neuro-2a. Kind of experiment: neurite formation score, plate-normalized to DMSO control mean 5.04 (score (0-8 scale)); higher = more or longer neurites. The following applies: 1 µM. How it is done: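 Neuro-2a mouse neuroblastoma cells in PLL-coated 96-well plates were pre-treated for 1 h in DMEM(+) with each kinase inhibitor at 1 µM, then switched to serum-free DMEM(-) with inhibitor to induce neurite outgrowth and fixed about 2-3 h later. Three blinded observers scored neurite formation from 0 (no neurites) to 8 (long neurites on almost all cells).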

The subject of experiment [2] is Neuro-2a. Described as above. The following applies: 0.1 µM. As to the method:
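Neuro-2a mouse neuroblastoma cells in PLL-coated 96-well plates were pre-treated for 1 h in DMEM(+) with each kinase inhibitor at 0.1 µM, then switched to serum-free DMEM(-) with inhibitor to induce neurite outgrowth and fixed about 2-3 h later. Three blinded observers scored neurite formation from 0 (no neurites) to 8 (long neurites on almost all cells).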

This passage reports neurite formation score results from the supplement of paper PMC8047044.

Several values for one entry are separate records, joined by “and”; a condition that tells them apart may be missing. Identical values can stand only once. Counter-ions that a name gives are not always drawn.

For `O=S(=O)(NCCNC/C=C/c1ccc(Br)cc1)c1cccc2cnccc12`, the neurite formation score stood at 4.54 in the experiment with Neuro-2a [1] and 4.75 with Neuro-2a [2].
`N#Cc1ccc2[nH]c(O)c(-c3ccc(CN4CCOCC4)cn3)c2c1`: the neurite formation score worked out at 4.54 in the experiment with Neuro-2a [1] and 4.08 in the experiment with Neuro-2a [2].
In the same order, the values of `Cc1cn(-c2cc(NC(=O)c3ccc(C)c(Nc4nccc(-c5cccnc5)n4)c3)cc(C(F)(F)F)c2)cn1` [Nilotinib(AMN-107)] are 4.57 and 5.21.
The matching figures for `Cc1cnc(NC(=O)Nc2cc(Br)c(C)cc2OC[C@@H]2CNCCO2)cn1`: 4.96 and 4.58.
In the same order, the values of `Cc1nc(Nc2cnn(C3CCNCC3)c2)nc2c1N(C)C(=O)c1cc3ccccc3cc1N2C` are 3.96 and 4.25.
Take `CCS(=O)(=O)N1CCN(c2ccc(Nc3ncc(C(N)=O)c(NC4CC4)n3)cc2)CC1`: the figures for the neurite formation score in the experiment on Neuro-2a [1] and in the experiment with Neuro-2a [2] were 4.54 and 5.08, respectively.
The matching figures for `CNC(=O)c1cc(Oc2ccc(NC(=O)Nc3ccc(Cl)c(C(F)(F)F)c3)c(F)c2)ccn1` [Regorafenib hydrochloride]: 3.69 and 4.92.
The matching figures for `CCN(CCCOc1ccc2c(Nc3cc(CC(=O)Nc4cccc(F)c4)[nH]n3)ncnc2c1)CCOP(=O)(O)O`: 4.91 and 4.71.
Regarding `CCC[C@H](NC(=O)/C(C#N)=C/c1cccc(Br)n1)c1ccccc1`, the values for the neurite formation score with Neuro-2a [1] and in the experiment on Neuro-2a [2] were 1.24 and 4.21, respectively.
In the same order, the values of `O=C(NCCCNc1nc(Nc2cccc(NC(=O)N3CCCC3)c2)ncc1I)c1cccs1` are 5.24 and 4.54.
`Cc1c(NC(=O)OC[C@@H]2COCCN2)cn2ncnc(Nc3ccc4c(cnn4Cc4cccc(F)c4)c3)c12`: the figures for the neurite formation score with Neuro-2a [1] and in the experiment with Neuro-2a [2] were 2.91 and 3.71, respectively.
For the molecule `Cc1ccc(F)c(NC(=O)Nc2ccc(-c3cccc4[nH]nc(N)c34)cc2)c1` [Linifanib (ABT-869)], the neurite formation score was determined as 3.14 in the experiment with Neuro-2a [1] and 3.76 in the experiment with Neuro-2a [2].
The matching figures for `Cc1cc(CS(=O)(=O)c2ccccc2)cc(OCc2ccc(CN3CCC[C@@H]3CO)cc2)c1`: 4.69 and 5.58.
The matching figures for `Cc1[nH]c2ccccc2c1C1=C(NCCc2ccc(F)cc2)C(=O)N(C)C1=O`: 4.54 and 2.42.
For `COc1ccc(C(=O)Nc2sc3c(c2C(N)=O)CCCC3)cc1OC`, the neurite formation score came out at 4.57 with Neuro-2a [1] and 4.71 in the experiment with Neuro-2a [2].
On to `C#Cc1cccc(Nc2ncnc3cc4c(cc23)OCCOCCOCCO4)c1` [Icotinib], for which the neurite formation score amounted to 4.8 in the experiment with Neuro-2a [1] and 5.09 with Neuro-2a [2].
For `CNC(=O)c1cc(Oc2ccc(NC(=O)Nc3cc(C(C)(C)C)nn3-c3ccc4ncccc4c3)c(F)c2)ccn1` [DCC-2036 (Rebastinib)], the values for the neurite formation score with Neuro-2a [1] and with Neuro-2a [2] were 1.29 and 3.92, respectively.
In the same order, the values of `CC(C)c1cnn2c(NCc3ccccc3)cc(NCCCCCCN)nc12` are 4.57 and 4.88.
Regarding `CN(c1ncccc1CNc1nc(Nc2ccc3c(c2)CC(=O)N3)ncc1C(F)(F)F)S(C)(=O)=O`, the neurite formation score in the experiment with Neuro-2a [1] is 1.57 and 4.24; in the experiment on Neuro-2a [2], 3.54 and 4.88.
With `CC(C)(O)CC(=O)NCCn1ccc2ncnc(Nc3ccc(Oc4cccc(C(F)(F)F)c4)c(Cl)c3)c21`, the neurite formation score turned out to be 5.14 with Neuro-2a [1] and 4.42 in the experiment with Neuro-2a [2].
For `O=C(NCc1ccccc1)c1csc(Nc2ccncn2)n1` [Thiazovivin], the neurite formation score with Neuro-2a [1] amounted to 4.57; in the experiment on Neuro-2a [2], 4.88.
The matching figures for `O=C(/C=C/c1ccc(O)c(O)c1)c1ccc(O)cc1O` [Butein]: 5.24 and 4.38.
On to `CN(C)C/C=C/C(=O)Nc1cc2c(Nc3ccc(F)c(Cl)c3)ncnc2cc1O[C@H]1CCOC1` [Afatinib (BIBW2992)], for which the neurite formation score in the experiment on Neuro-2a [1] amounted to 3.57; with Neuro-2a [2], 4.54.
The matching figures for `CCn1nnc2c(N3CCOCC3)nc(-c3ccc(NC(=O)Nc4ccc(C(=O)N5CCN(C)CC5)cc4)cc3)nc21`: 3.14 and 4.76.
In the same order, the values of `C[C@@H](Oc1cc(-c2cnn(C3CCNCC3)c2)cnc1N)c1c(Cl)ccc(F)c1Cl` [(R)-Crizotinib] are 4.91 and 4.71.
In the same order, the values of `O=[N+]([O-])c1ccc(-c2nc(-c3ccc(F)cc3)c(-c3ccncc3)[nH]2)cc1` are 3.96 and 4.25.
For the molecule `Cc1cnc(Nc2ccc(F)cc2Cl)nc1-c1c[nH]c(C(=O)N[C@H](CO)c2cccc(Cl)c2)c1`, the figures for the neurite formation score with Neuro-2a [1] and in the experiment on Neuro-2a [2] were 3.69 and 4.58, respectively.
In the same order, the values of `Cn1c(Nc2ccc(C(F)(F)F)cc2)nc2cc(Oc3ccnc(-c4ncc(C(F)(F)F)[nH]4)c3)ccc21` are 4.24 and 4.88.
The matching figures for `CO[C@H]1C[C@@H]2CC[C@@H](C)[C@@](O)(O2)C(=O)C(=O)N2CCCC[C@H]2C(=O)O[C@H]([C@H](C)C[C@@H]2CC[C@@H](OP(C)(C)=O)[C@H](OC)C2)CC(=O)[C@H](C)/C=C(\C)[C@@H](O)[C@@H](OC)C(=O)[C@H](C)C[C@H](C)/C=C/C=C/C=C/1C` [Ridaforolimus (Deforolimus, MK-8669)]: 4.21 and 1.42.
Take `O=S(=O)(c1cccc2c(O)nccc12)N1CCCNCC1` [Hydroxyfasudil hydrochloride]: the neurite formation score with Neuro-2a [1] was determined as 3.8; with Neuro-2a [2] it was 2.09.
The matching figures for `C=CC(=O)Nc1cccc(Nc2nc(Nc3ccc(OCCOC)cc3)ncc2F)c1`: 4.91 and 4.71.
In the same order, the values of `O=C1NC(=O)C(=Cc2ccc(-c3ccc(F)cc3)o2)S1` (stereo in doubt) are 4.54 and 3.08.
The matching figures for `CN1CCN(Cc2ccc(-c3cnc4[nH]cc(-c5ccc6[nH]ccc6c5)c4c3)cc2)CC1`: 4.54 and 4.42.
On to `CNC(=O)c1cc(Oc2ccc(NC(=O)Nc3ccc(Cl)c(C(F)(F)F)c3)cc2)ccn1` [Sorafenib Tosylate], for which the neurite formation score in the experiment with Neuro-2a [1] is 4.57; with Neuro-2a [2] it was 3.54.
In the same order, the values of `CC1(C)CNc2cc(NC(=O)c3cccnc3NCc3ccncc3)ccc21` [Motesanib Diphosphate (AMG-706)] are 4.36 and 4.92.
Take `CNc1nc(Nc2cnn(C3CCN(C4COC4)CC3F)c2Cl)ncc1C(F)(F)F` (configuration not stated): the results for the neurite formation score with Neuro-2a [1] and in the experiment on Neuro-2a [2] were 4.88 and 4.75, respectively.
